Only some compounds are listed: those with a hit (about 18% of all), similar ones and a draw of the others.
PLK1 PBD inh – PLK1 (human) polo-box domain binding inhibition | P53350 | Plk1 PBD binding of FITC phosphopeptide, fluorescence polarization | Potency, µM, for the others: max response, negative = inhibition, most hits filed as inhibitors | actives 2.8% (n = 360,000); note: series mostly up to about 57 µM; nearly all actives have a fitted effect of over 65% in size
DT40 TDP1 no CPT – qHTS for Inhibitors of human tyrosyl-DNA phosphodiesterase 1 (TDP1): qHTS in cells in absence of CPT | DT40 Tdp1-/- hTDP1 cells, no CPT, ATP luminescence, 48 h | actives 15% (n = 420,000) | Potency, µM (titrated, usually from 46.2 µM), for the others: top-dose activity change, negative = growth inhibition, most hits filed as inhibitors | AID 686978, 2013; note: nearly all actives have a fitted effect of over 55% in size
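No-CPT arm: Tdp1-/-;hTDP1 DT40 cells (400/well) plus compounds, incubated ≥48 hr at 37 °C. Readout CellTiter-Glo luminescence.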
TDP1 cell CPT – DT40-hTDP1 cell growth loss with CPT. chicken DT40 Tdp1-/-;hTDP1 cells + 20 nM CPT, ATP luminescence, 48 h. Potency, µM (series often up to 46.2 µM), without a hit: at the highest dose activity change, negative = growth inhibition, usual class: inhibitors. actives 12% (n = 420,000). AID 686979; note: nearly all actives have a fitted effect of over 55% in size
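Cell growth measured by CellTiter-Glo luminescence after a minimum 48 h, 37 C compound exposure with 20 nM CPT in Tdp1-knockout DT40 cells stably expressing hTDP1, seeded 400/well; qHTS titration format.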
VDR inhibitor – inhibitors of human vitamin D receptor; P11473; VDR-SRC2-3 peptide fluorescence polarization, 2 h; Potency, µM, inactives show max response, negative = inhibition, usual class: inhibitors; actives 0.93% (n = 400,000); AID 504847
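Measured by FP: displacement of SRC2-3 coactivator peptide from VDR by library compounds, following a two-hour ambient incubation.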
TDP1 block – blocks human tyrosyl-DNA phosphodiesterase 1; Q9NUW8; recombinant TDP1, AlphaScreen DNA substrate cleavage; Potency, µM (top dose mostly 130 µM), inactives show at the highest dose activity change, negative = inhibition, actives largely listed as inhibitors; actives 0.28% (n = 350,000); AID 485290; note: nearly all actives have a fitted effect of over 40% in size
Target sequence (Q9NUW8 whole entry, looked up): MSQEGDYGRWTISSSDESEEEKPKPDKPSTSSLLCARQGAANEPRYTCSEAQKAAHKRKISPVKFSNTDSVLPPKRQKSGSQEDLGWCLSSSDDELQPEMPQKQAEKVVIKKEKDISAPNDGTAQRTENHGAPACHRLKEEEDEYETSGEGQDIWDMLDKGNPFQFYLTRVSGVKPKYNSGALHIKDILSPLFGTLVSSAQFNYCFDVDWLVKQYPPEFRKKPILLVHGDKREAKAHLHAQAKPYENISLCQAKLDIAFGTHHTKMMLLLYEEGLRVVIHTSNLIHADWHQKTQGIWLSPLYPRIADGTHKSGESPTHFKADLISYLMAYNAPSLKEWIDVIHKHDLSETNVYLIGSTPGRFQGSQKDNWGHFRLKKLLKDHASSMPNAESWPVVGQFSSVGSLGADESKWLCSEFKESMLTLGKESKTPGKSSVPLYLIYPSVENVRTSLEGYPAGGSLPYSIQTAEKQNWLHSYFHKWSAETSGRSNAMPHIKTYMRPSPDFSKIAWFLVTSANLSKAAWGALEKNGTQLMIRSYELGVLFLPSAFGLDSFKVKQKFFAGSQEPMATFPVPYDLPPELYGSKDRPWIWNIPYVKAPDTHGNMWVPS
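Recombinant human Tdp1 (E. coli-expressed, 1 nM final) preincubated with compounds 15 min at room temperature, then 5'-biotin/3'-phosphotyrosine-FITC DNA substrate (15 nM final) added for 5 min. AlphaScreen beads (10 ug/ml final) added 10 min; cleavage lowers signal.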
KAT2A inh – blocks human GCN5L2 histone acetyltransferase. Q92830. GCN5L2 HAT assay, ThioGlo1 CoA-SH fluorescence. Potency, µM (series often up to 58.9 µM), for the others: at the top dose activity change, negative = inhibition, usual class: inhibitors. actives 0.21% (n = 390,000). AID 504327
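Fluorescence readout, Ex340nm/Em540nm: ThioGlo1 (50uM final) reacts with free CoA thiol released as 20nM GCN5L2 acetylates H3(1-25) peptide (75uM) using acetyl-CoA (70uM). Compound and enzyme sat 15 min beforehand; 20 min room-temperature reaction.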
Numbers without * were called inactive; ! = a repeat was not active; [ ] = dose if it differs, or a comment. Calls come from the whole dose curve; as a rule, active = well fitted curve in the direction sought with a large enough effect; inconclusive = small, poorly fitted or top-dose-only effect, or another doubt; inactive = no such curve, though single readings can be large; an effect the other way counts as inactive or inconclusive. % is set by controls: 0 for no effect and ±100 for the full control effect; potency is the fitted concentration of half-maximal effect.

`CNC(=O)Oc1ccc(-c2cn3cc(C)ccc3n2)cc1` gave PLK1 PBD inh -13%, DT40 TDP1 no CPT 12µM*, TDP1 cell CPT inconclusive, VDR inhibitor -5%, TDP1 block 3% and KAT2A inh -1%.
For O=C1NCN(c2ccccc2)C12CCN(C(CCc1ccccc1)c1nnnn1Cc1ccccc1)CC2 (stereo not given) the results were PLK1 PBD inh -3%, DT40 TDP1 no CPT inconclusive and TDP1 cell CPT inconclusive.
`COC(=O)OCC12CCC(O1)C1(C)C(=O)OCC21` (stereo not given) gave PLK1 PBD inh 24µM*, DT40 TDP1 no CPT 29µM*, TDP1 cell CPT inconclusive, VDR inhibitor inconclusive, TDP1 block -3% and KAT2A inh 0%.
COc1cc2c(cc1OC)-c1c(OC)c(OC)c(C=O)c3c1[C@H](C2)N(C)CC3 was read as DT40 TDP1 no CPT inconclusive, TDP1 cell CPT -79%, VDR inhibitor 8.9µM*, TDP1 block 11% and KAT2A inh -25%.
CC(C)CC(N)c1csc(NC(=O)Nc2ccccc2-c2ccccc2)n1 (stereo not given) was read as PLK1 PBD inh 3%, DT40 TDP1 no CPT 18µM* and TDP1 cell CPT 23µM*.
`CCOP(=O)(OCC)C(=Cc1cc(C(C)(C)C)c(O)c(C(C)(C)C)c1)P(=O)(OCC)OCC` gave VDR inhibitor inconclusive, TDP1 block -3% and KAT2A inh 23%.
Screening CC12CCC3C(CC=C4CC(O)CCC43C)C1C/C(=C\N1CCCC1)C2=O (stereo not given) returned KAT2A inh -7%.
CCn1ccnc1CN1CCCC(C(=O)c2cc(F)ccc2OC)C1 (stereo not given) was read as PLK1 PBD inh -9%, DT40 TDP1 no CPT inconclusive, TDP1 cell CPT inconclusive, VDR inhibitor 5%, TDP1 block 7% and KAT2A inh -24%.
Screening COP(=O)(CC(=O)O)c1ccccc1 (stereo not given) returned PLK1 PBD inh 0%, DT40 TDP1 no CPT -9%, TDP1 cell CPT -2%, VDR inhibitor 8%, TDP1 block -3% and KAT2A inh 0%.
O=c1c2ccccc2nc(CNCC2CCCO2)n1-c1ccc(F)cc1 (stereo not given) was read as PLK1 PBD inh 7%, DT40 TDP1 no CPT -11%, TDP1 cell CPT inconclusive, VDR inhibitor 12%, TDP1 block -3% and KAT2A inh -5%.
Screening CC1(CCl)CN1S(=O)(=O)c1ccccc1 (stereo not given) returned PLK1 PBD inh inconclusive, DT40 TDP1 no CPT inconclusive, TDP1 cell CPT 18µM*, VDR inhibitor -2% and KAT2A inh 1%.
For CC12CCC3C4CCC(=O)C(O)=C4CCC3C1CCC2OC(=O)CCC1CCCC1 (stereo not given) the results were VDR inhibitor 0% and KAT2A inh 2%.
`COc1cc([N+](=O)[O-])c2nc(C)ccc2c1[N+](=O)[O-]` gave PLK1 PBD inh -7%, DT40 TDP1 no CPT 10µM*, TDP1 cell CPT 9.2µM* and VDR inhibitor -10%.
COc1ccc(NP(=O)(Oc2ccc(Cl)cc2)Oc2ccc(Cl)cc2)cc1OC was read as PLK1 PBD inh 2%, DT40 TDP1 no CPT 26µM*, TDP1 cell CPT 18µM*, VDR inhibitor -14%, TDP1 block 11% and KAT2A inh -11%.
C=C1C[C@@H]2[C@H](CC[C@]3(C)C(=O)CC[C@@H]23)[C@@]2(C)C=CC(=O)C=C12 was read as DT40 TDP1 no CPT 8.4µM*, TDP1 cell CPT 16µM*, TDP1 block 9% and KAT2A inh 0%.
For Cc1nc2c(-c3ccc(F)cc3)c(C)nn2c(C)c1CCC(=O)N1CCC2(CC1)OCCO2 the results were PLK1 PBD inh -9%, DT40 TDP1 no CPT -13%, TDP1 cell CPT 1%, VDR inhibitor -4%, TDP1 block 7% and KAT2A inh inconclusive.
`O=C1NCN(c2ccccc2)C12CCN(C(c1ccnc3ccccc13)c1nnnn1C1CCCCC1)CC2` (stereo not given) gave PLK1 PBD inh -8%, DT40 TDP1 no CPT inconclusive and TDP1 cell CPT inconclusive.
Screening C=C1C(=O)[C@@]23C[C@H]4[C@@H]5[C@@]6(C)CCC[C@@]57[C@@H]2[C@@H](O)[C@@H]1C[C@H]3[C@H]7N4C6 returned PLK1 PBD inh -9%, DT40 TDP1 no CPT 4.1µM*, TDP1 cell CPT 4.6µM* and VDR inhibitor 2%.
`COc1ccc(CCn2c(O)c(C=Nc3ccc(F)cc3)c(=O)[nH]c2=O)cc1OC` gave PLK1 PBD inh -13%, DT40 TDP1 no CPT inconclusive, TDP1 cell CPT inconclusive, VDR inhibitor -5%, TDP1 block 0% and KAT2A inh -4%.
`CCOC(=O)c1c(C)n(CCOC)c2ccc(O)cc12` gave PLK1 PBD inh -7%, DT40 TDP1 no CPT inconclusive, TDP1 cell CPT inconclusive, VDR inhibitor 3%, TDP1 block 0% and KAT2A inh -13%.
Cc1ccccc1[N+](=O)[O-] was read as PLK1 PBD inh -6%, DT40 TDP1 no CPT 10%, TDP1 cell CPT -4%, VDR inhibitor 8%, TDP1 block 1% and KAT2A inh -3%.
CN(C)C(CSC(N)=O)CSC(N)=O was read as VDR inhibitor inconclusive, TDP1 block 17% and KAT2A inh -8%.
For NC(N)=Nc1ccc2[nH]c3c(c2c1)C[C@]1(O)[C@@H]2Cc4ccc(O)c5c4[C@]1(CCN2CC1CC1)[C@@H]3O5 the results were DT40 TDP1 no CPT inconclusive, TDP1 cell CPT -24%, VDR inhibitor 6%, TDP1 block -5%[56.1 µM] and KAT2A inh -8%.
Cc1cc(/C=C2\C(=O)NC(=O)N(Cc3ccccc3)C2=O)c(C)n1-c1ccc(Cl)c(C(=O)O)c1 was read as PLK1 PBD inh 6µM*, DT40 TDP1 no CPT 1%, TDP1 cell CPT 2%, VDR inhibitor -1% and KAT2A inh inconclusive.
Screening O=C1C=CC2C3C(=O)N(c4ccccc4)C(=O)C3C1N2Cc1ccccc1 (stereo not given) returned PLK1 PBD inh inconclusive, DT40 TDP1 no CPT 2.3µM*, TDP1 cell CPT 2.1µM* and VDR inhibitor inconclusive.
`CCCCC/C=C\C/C=C\C/C=C\C/C=C\CCCC(=O)N(Cc1ccc(O)c(Cl)c1)Cc1ccc(O)c(Cl)c1` gave VDR inhibitor 14µM*, TDP1 block -3% and KAT2A inh inconclusive.
